Measured values reported in PubChem BioAssay.
Values joined by “and” are separate entries in the source; they are usually repeats but may differ in a detail not shown here. Equal values may be shown once. Some compounds were tested as several samples or in several runs, with calls that do not always agree. Active and inactive are the calls of the source.

Test: PSAC antagonists in infected red cells, primary screen, cell-based, P. falciparum Indochina, OD700, 2 h (AID 1155);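 further: lysis reports solute entry through the parasite surface anion channel PSAC; channel blockers reduce lysis of infected cells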
Conditions: P. falciparum Indochina infected erythrocytes, osmotic lysis OD700; higher = more signal, called active from +8 up or from −8 down

Row | SMILES | z-score
1 | CC(CO)N1C(=O)[C@@H]2C3C(=O)OCCC=C[C@H]3OC23C=CCN(c2ccc(Cl)cc2)C(=O)[C@@H]13 (some centres undefined) | 1.02 (inactive) and 0.352 (inactive)
2 | CCOC(=O)NN=C1C[C@@H](O)[C@@H](O)[C@@H]2[C@@H]3C(=O)N(Cc4ccc5c(c4)OCO5)C(=O)[C@@H]3CC[C@@H]12 | 1.29 (inactive)
3 | C=CCN(C(=O)C(c1cccs1)N(C(=O)/C=C\C(=O)O)c1ccc(CCO)cc1)C(C)(C)C (centres undefined) | -0.432 (inactive) and 0.0511 (inactive)
4 | C=CCN(C(=O)C(c1cccs1)N(C(=O)/C=C\C(=O)O)c1c(Cl)cccc1CO)C(C)(C)C (centres undefined) | -0.0344 (inactive) and -0.313 (inactive)
5 | C=CCN(CCCCC)C(=O)C1N(c2c(Cl)cccc2CO)C(=O)C2C(C(=O)O)C3C=CC21O3 (centres undefined) | 0.078 (inactive) and 0.573 (inactive)
6 | C=CCN(CCCC)C(=O)C(c1cccs1)N(CCOCCO)C(=O)/C=C\C(=O)O (centres undefined) | -0.832 (inactive) and -0.75 (inactive)
7 | CCCCCN1CC=CC23O[C@@H]4C=CCCOC(=O)C4[C@H]2C(=O)N(C(C)CO)[C@@H]3C1=O (some centres undefined) | 0.174 (inactive) and 0.44 (inactive)
8 | COC(=O)[C@H](C)NC(=O)CCC1CC(OC(=O)NCCc2ccc(F)cc2)CC2(CCCC(COC(=O)NCCCN3CCCC3=O)O2)O1 (some centres undefined) | -0.744 (inactive)
9 | COC(=O)C1=C(C)N(Cc2ccccc2)C2=C(C(C)=O)C[C@@](O)(C(=O)OC)C(=O)N2[C@@H]1c1ccccc1 | -1.13 (inactive) and -0.742 (inactive)
10 | C=CCN(CCCCC)C(=O)C(c1cccs1)N(C(=O)/C=C\C(=O)O)c1c(Cl)cccc1CO (centres undefined) | 0.092 (inactive) and 0.571 (inactive)
11 | CC(C)CON=C1C[C@@H](O)[C@@H](O)[C@@H]2[C@@H]3C(=O)N(c4cccc(Oc5ccccc5)c4)C(=O)[C@@H]3CC[C@H]12 | 0.0644 (inactive)
12 | C=CCN(C(=O)C(c1cccs1)N(C(=O)/C=C\C(=O)O)C(C)(C)CO)c1ccc(OC)cc1 (centres undefined) | -0.775 (inactive) and -0.466 (inactive)
13 | CCCNC(=O)OC[C@H]1O[C@H](CCON=C(C)CCN2CCc3nc(-c4ccccc4)c(-c4ccccc4)cc3C2)C=C[C@@H]1Oc1ccc(OC)cc1 | 0.454 (inactive)
14 | C=CC[C@@H](O)c1ccc(O)c(F)c1 | 0.574 (inactive) and -1.54 (inactive)
15 | C=CCN(Cc1ccccc1)C(=O)C(c1cccs1)N(C(=O)/C=C\C(=O)O)c1c(Cl)cccc1CO (centres undefined) | 0.0805 (inactive) and 0.266 (inactive)
16 | CC(C)[Si]1(C(C)C)OCc2cc(CCCc3cc4c(c(CCc5ccccc5)n3)[Si](C(C)C)(C(C)C)OC4)nc(CCc3ccccc3)c21 | -0.712 (inactive) and -0.436 (inactive)
17 | COC(=O)[C@@]1(Cc2ccc(F)cc2)[C@H]2c3cc(C(=O)N4CCCC4)n(Cc4c(CO)[nH]cc(C)c4=O)c3C[C@H]2CN1C(=O)c1ccccc1 | 0.148 (inactive) and 0.543 (inactive)
18 | C=CCN(C(=O)C1N(c2ccc(CCO)cc2)C(=O)C2C(C(=O)O)C3C=CC21O3)c1ccc(OC)cc1 (centres undefined) | 0.752 (inactive) and -0.136 (inactive)
19 | C=CCN(C(=O)C1N(CCOCCO)C(=O)C2C(C(=O)O)C3C=CC21O3)C(C)(C)C (centres undefined) | 0.264 (inactive) and 0.438 (inactive)
20 | CCOC(=O)c1ccc(NC(=O)O[C@H]2[C@H](OC(=O)Nc3ccccc3)[C@H](OC(=O)Nc3ccccc3)[C@@H](OC)O[C@@H]2CO)cc1 | 2.63 (inactive) and 11.5 (active)

Row | SMILES | z-score
21 | CC(C)=NOCc1ccc(-c2cn([C@@H]3COC[C@H]3O)nn2)cc1 | 0.536 (inactive)
22 | C[C@@H]1CC[C@H]2C(=O)O[C@H](CN=[N+]=[N-])CN2[C@H]1c1ccc(Br)cc1 | 0.23 (inactive) and 1.03 (inactive)
23 | C=CCN1C(=O)[C@]2(O[C@H](CCn3cc(CCO)nn3)[C@@H]([Si](C)(C)c3ccc(OC)cc3)[C@@H]2C)c2cc(N3C(=O)c4cccc5cccc3c45)ccc21 | 9.07 (active) and 8.54 (active)
24 | CC(CO)N1C(=O)[C@@H]2C3C(=O)OCCC=C[C@H]3OC23C=CCN(Cc2ccccc2)C(=O)[C@@H]13 (some centres undefined) | 1.11 (inactive) and 0.0933 (inactive)
25 | C=CCN(C(=O)C1N(c2c(Cl)cccc2CO)C(=O)C2C(C(=O)O)C3C=CC21O3)C(C)(C)C (centres undefined) | 0.821 (inactive) and -1.1 (inactive)
26 | O=C1C[C@]2(c3ccc([N+](=O)[O-])cc3)C(=O)N(Cc3ccccc3)c3cc(CO)ccc3[C@H]2N1C1CCCCC1 | -0.198 (inactive) and 1.01 (inactive)
27 | C[C@@H](ON=C1[C@H]2CCn3c(=O)n(-c4ccccc4)c(=O)n3[C@H]2[C@H](O)[C@@H]2O[C@H]12)c1cn([C@H](CO)Cc2ccccc2)nn1 | 0.461 (inactive)
28 | C=CCN(CCCC)C(=O)C1N(C(C)(C)CO)C(=O)C2C(C(=O)O)C3C=CC21O3 (centres undefined) | 0.134 (inactive) and 0.354 (inactive)
29 | COC(=O)[C@@]1(Cc2ccccc2)[C@H]2c3cc(C(=O)N(C)C)n(C[C@H](O)CO)c3C[C@H]2CN1C(=O)c1ccccc1 | 0.324 (inactive) and 0.32 (inactive)
30 | C[C@@H]1CN2[C@@H](CC[C@@H](C)[C@@H]2c2ccc(Br)cc2)C(=O)O1 | 0.279 (inactive) and -1.09 (inactive)
31 | COC(=O)C1=C(C)N(Cc2ccccc2)[C@]23O[C@](C(=O)OC)(C(=O)N2[C@@H]1c1ccccc1)[C@@H](C(=O)OC)[C@H]3C(=O)OC | 0.185 (inactive) and 0.319 (inactive)
32 | C=CCN(Cc1ccccc1)C(=O)C1N(c2ccc(CCO)cc2)C(=O)C2C(C(=O)O)C3C=CC21O3 (centres undefined) | 0.401 (inactive) and 0.572 (inactive)
33 | CCOC(=O)C[C@H]1[C@H](OC(=O)c2ccccc2-c2ccccc2)[C@@H](NC(=O)Cc2ccc(OC)cc2)c2cc(OCCCO)ccc2N1C(=O)c1ccc2ccccc2n1 | 0.674 (inactive) and 0.879 (inactive)
34 | CC(C)CCN1CCc2nc(-c3ccccc3)c3c(c2C1)CO[C@@H](C)C3 | 0.145 (inactive)
35 | CCOC(=O)[C@@H]1CC=C2CC1C(=O)N1CCC[C@@H]1[C@H]2O[Si](C)(C)C(C)(C)C (some centres undefined) | -0.474 (inactive) and 0.0056 (inactive)
36 | COC(=O)[C@@]1(Cc2ccc(OC)cc2)[C@H]2c3cc(C(=O)N(C)C)n(Cc4ccc(O)c(OC)c4)c3C[C@H]2CN1C(=O)c1ccccc1 | 0.45 (inactive) and 1.11 (inactive)
37 | CO[C@H]1COC(=O)CC=C[C@H](C)[C@H](OC)COC(=O)[C@@H](C)COC(=O)CC=C[C@@H]1C | -0.162 (inactive) and -0.455 (inactive)
38 | CCOC(=O)C[C@H]1[C@H](OC(=O)c2ccccc2-c2ccccc2)[C@@H](NC(=O)c2ccccc2)c2cc(OCCCO)ccc2N1C(=O)c1ccc2ccccc2n1 | 0.709 (inactive) and 0.295 (inactive)
39 | C=CCN(CCCC)C(=O)C1N(c2c(Cl)cccc2CO)C(=O)C2C(C(=O)O)C3C=CC21O3 (centres undefined) | 1.05 (inactive) and 0.871 (inactive)
